Results reported in PubChem BioAssay (NCATS).
Inconclusive results are not listed. Calls of active or inactive are those of the source. The call rests on the fitted dose curve; tested in HEK293 reporter line.

Experiment: qHTS for Inhibitors of the Functional Ribonucleoprotein Complex (vRNP) of Lassa (LASV) Arenavirus: LASV Primary Screen - GLuc reporter signal (AID 1347082); further: nearly all actives have a fitted effect of over 60% in size
Conditions: LASV minigenome vRNP, Gaussia luciferase reporter; series mostly up to 57.5 µM; activity change, negative = inhibition: at the top concentration
On the % scale 0 is the no-effect control and ±100 the full control effect; potency means the concentration at half of the fitted maximal effect.

Structure (SMILES) | activity change, negative = inhibition | Potency
COc1ccc(-c2coc3cc(O)ccc3c2=O)cc1OC | 7.15% (inactive) | –
C#CCCC[C@@H]1OC(=O)CNC(=O)C([C@@H](C)CC)NC(=O)[C@@H]2CCCN2C(=O)C([C@@H](C)CC)OC(=O)[C@H](Cc2ccccc2)N(C)C(=O)[C@H](C(C)C)NC(=O)C1(C)C (stereo not given in full) | 10.6% (inactive) | –
c1ccc(-c2ccncc2)cc1 | 7.3% (inactive) | –
C=C1C(=O)O[C@H]2C[C@]3(C)C([C@@H](OC(=O)/C(C)=C/C)[C@H]12)[C@](C)(O)CC[C@H]3O (stereo not given in full) | -21% (inactive) | –
C=C1[C@@H]2C[C@]3(C(CC2=O)[C@]24C5C[C@H]3[C@H]2N(CC)C[C@]5(C)CC[C@@H]4O)[C@@H]1O (stereo not given in full) | 10.2% (inactive) | –
O=c1ccn([C@H]2C[C@H](O)[C@@H](CO)O2)c(=O)[nH]1 | 3.43% (inactive) | –
O=C1C=C(O)c2c(O)cc(O)c(O)c2C1=O | 3.64% (inactive) | –
CC1CCC[C@H](O)CCCCCc2cc(O)cc(O)c2C(=O)O1 (stereo not given in full) | 2% (inactive) | –
CCCCCCCC(=O)C(C)C(=O)N(C)[C@H](Cc1ccc(OC)cc1)C(=O)N(C)[C@H](C(N)=O)C(C)C (stereo not given in full) | -2.62% (inactive) | –
COc1c2n(C)ccc3c-2n(c(=O)c1=O)c1ccccc31 | 4.21% (inactive) | –
CCCCCCCCCCCCCCCC(=O)OC(CO)CO | -3.9% (inactive) | –
O=c1c(-c2ccc(O)cc2)coc2cc(OC3O[C@H](CO)[C@H](O)[C@H](O)[C@H]3O)cc(O)c12 (stereo not given in full) | – | 19.3 µM (active)
C[C@H]1CC[C@@H]2[C@@H](C)[C@H]3C(C[C@H]4C5CC[C@H]6C[C@@H](O)CC[C@]6(C)C5CC[C@]34C)N2C1 (stereo not given in full) | 2.81% (inactive) | –
Cc1nc(C)c(C)nc1C | 1.56% [at 115 µM] (inactive) | –
c1ccc(CN(Cc2ccccc2)Cc2ccccc2)cc1 | 5% [at 115 µM] (inactive) | –
COC(=O)Cc1ccccc1 | -10.7% [at 115 µM] (inactive) | –
CN(CC=CC#CC(C)(C)C)Cc1cccc2ccccc12 | 2.23% (inactive) | –
COc1ccc2cc1Oc1ccc(cc1)CC1c3cc(c(OC)cc3CCN1C)Oc1c(OC)c(OC)c(OC)c3c1C(C2)N(C)CC3 (stereo not given) | -12% [at 24.7 µM] (inactive) | –
CC1(C)C[C@H](O)[C@]2(CO)[C@H](O)C[C@]3(C)C(=CCC4[C@@]5(C)CC[C@H](O)C(C)(C)C5CC[C@]43C)[C@@H]2C1 (stereo not given in full) | -1.14% (inactive) | –
CCN1C[C@]2(C)CCC(OC)[C@@]34C5C[C@@H]6CC[C@@](O)(C5C(=O)O6)[C@@H](C(O)C23)[C@@H]14 (stereo not given in full) | 2.87% (inactive) | –

Structure (SMILES) | activity change, negative = inhibition | Potency
c1cnc2c(-c3nccc4c3[nH]c3ccccc34)cccc2c1 | -20.7% (inactive) | –
CC1=CCC[C@@H]2[C@@](C)(CC/C(C)=C/C(=O)O)[C@H](C)CC[C@@]12C | 19.4% (inactive) | –
C=C(C)[C@@H]1CC[C@]2(C(=O)O)CC[C@]3(C)C(CCC4[C@@]5(C)CC[C@H](O)C(C)(C)C5CC[C@]43C)C12 (stereo not given in full) | 6.41% (inactive) | –
COc1ccc(-c2coc3cc(OC)cc(O)c3c2=O)cc1 | -12.2% (inactive) | –
OCc1ccccc1O[C@@H]1O[C@H](CO)[C@H](O)[C@H](O)[C@H]1O | -18.8% (inactive) | –
C=C(C=O)C[C@@H]1C[C@H](O)C2OC3C[C@]4(C)OC5/C=C\CC6OC7C(CC=CCC6OC5CCCC4OC3CC2O1)OC1CC2OC3CC(=O)OC3C[C@@H](C)C[C@@]2(C)OC1C[C@@H]7C (stereo not given in full) | 3.04% (inactive) | –
COc1c2c(c(CCC(=O)O)c3c1C=CC(C)(C)O3)OC(C)(C)C=C2 | 1.74% (inactive) | –
C=C(C)C(O)CC/C(C)=C/Cc1c(O)ccc(C(=O)/C=C/c2ccc(O)cc2)c1O (stereo not given) | -5.39% (inactive) | –
CC(C)CNC(=O)/C=C/C=C/CCCCCC/C=C/c1ccc2c(c1)OCO2 | -0.169% (inactive) | –
NCCC(=O)c1ccccc1N | -4.69% (inactive) | –
CC(C)C/C=C(\C=O)c1ccccc1 | 1.03% [at 115 µM] (inactive) | –
C=C1[C@@H](OC(C)=O)CC[C@]2(C)[C@@H]1C[C@@H]1C[C@H](OC(C)=O)C(C)=C([C@@H](OC(C)=O)[C@@H]2OC(C)=O)C1(C)C | 7.64% (inactive) | –
Cc1cc(OCCCc2c(C(=O)O)n(Cc3cccnc3)c3c(-c4c(COc5ccc(N6CCN([S+](C)(=O)[O-])CC6)cc5)nn(C)c4C)cccc23)cc(C)c1Cl | -20% (inactive) | –
CC(C)=CCC[C@](C)(O[C@@H]1O[C@H](CO[C@@H]2OC[C@H](O[C@@H]3OC[C@@H](O)[C@H](O)[C@H]3O)[C@H](O)[C@H]2O)[C@@H](O)[C@H](O)[C@H]1O)C1CC[C@]2(C)C1[C@H](O)CC1[C@@]3(C)CC[C@H](O)C(C)(C)C3[C@@H](O)C[C@]12C (stereo not given in full) | -9% (inactive) | –
CCOC(=O)/C=C/c1ccccc1 | 7.64% [at 115 µM] (inactive) | –
COc1cc2c(cc1O)[C@@H]1Cc3cc(O)c(OC)cc3[C@H](C2)N1C | -5.04% (inactive) | –
O=C(O)Cc1ccc(O)cc1 | 28.5% (inactive) | –
N=C1SC(=Cc2ccc(-c3ccc4c(c3)C(=O)NC4=O)o2)C(=O)N1c1ccc(Br)cc1 | 3.5% (inactive) | –
C[C@]12CC[C@@H](O)CC1=CC(=O)C1C2CC[C@]2(C)C(=O)[C@H](O)CC12 (stereo not given in full) | 7.58% (inactive) | –
COc1ccc([C@@]23Oc4cc(OC)cc(OC)c4[C@]2(O)[C@H](O)[C@H](C(=O)N(C)C)[C@H]3c2ccccc2)cc1 | -57.8% (inactive) | –
